Assay results from paper PMC9911399, “Two distinct binding modes provide the RNA-binding protein RbFox with extraordinary sequence specificity”.
Substitutions are numbered along the chain they refer to; changes in the protein carry UniProt numbers. Over roughly 16,000 sequences, “ka relative to ugcaugu” has its median near 0.0091; the highest 2% begin near 0.032. For the sample, the highest values were picked, then their nearest neighbours and some sequences at random.

T1: RBFOX1 RRM (Homo sapiens, UniProt Q9NWB1 109-208)
T1 sequence: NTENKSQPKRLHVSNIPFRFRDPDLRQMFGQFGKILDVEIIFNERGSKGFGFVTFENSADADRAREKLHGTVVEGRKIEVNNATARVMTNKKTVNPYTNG

B1: GGGUACA (DNA:RNA)
RNA: GGGAGACCGGAAUUCAGAUUGUCCGGGUACAUUAAAUCCCGUCGUAGCCACCA
DNA 1: CAATCTGAATTCCGGTCTCCC
DNA 2: TGGTGGCTACGACGGGATT
B2: GUUCUUU (DNA:RNA)
RNA: B1 RNA with G26U, G27U, U28C, A29U, C30U, A31U
DNA 1: CAATCTGAATTCCGGTCTCCC
DNA 2: TGGTGGCTACGACGGGATT
B3: UCUUAUA (DNA:RNA)
RNA: B1 RNA with G25U, G26C, G27U, C30U
DNA 1: CAATCTGAATTCCGGTCTCCC
DNA 2: TGGTGGCTACGACGGGATT
B4: UAGUUAU (DNA:RNA)
RNA: B1 RNA with G25U, G26A, A29U, C30A, A31U
DNA 1: CAATCTGAATTCCGGTCTCCC
DNA 2: TGGTGGCTACGACGGGATT
B5: CCUCUCC (DNA:RNA)
RNA: B1 RNA with G25C, G26C, G27U, U28C, A29U, A31C
DNA 1: CAATCTGAATTCCGGTCTCCC
DNA 2: TGGTGGCTACGACGGGATT
B6: AUAACCC (DNA:RNA)
RNA: B1 RNA with G25A, G26U, G27A, U28A, A29C, A31C
DNA 1: CAATCTGAATTCCGGTCTCCC
DNA 2: TGGTGGCTACGACGGGATT
B7: GGCGCUG (DNA:RNA)
RNA: B1 RNA with G27C, U28G, A29C, C30U, A31G
DNA 1: CAATCTGAATTCCGGTCTCCC
DNA 2: TGGTGGCTACGACGGGATT
B8: GGUGUCA (DNA:RNA)
RNA: B1 RNA with G27U, U28G, A29U
DNA 1: CAATCTGAATTCCGGTCTCCC
DNA 2: TGGTGGCTACGACGGGATT
B9: AAACCAG (DNA:RNA)
RNA: GGGAGACCGGAAUUCAGAUUGUCCAAACCAGUUAAAUCCCGUCGUAGCCACCA
DNA 1: CAATCTGAATTCCGGTCTCCC
DNA 2: TGGTGGCTACGACGGGATT
B10: AACUAGA (DNA:RNA)
RNA: B1 RNA with G25A, G26A, G27C, C30G
DNA 1: CAATCTGAATTCCGGTCTCCC
DNA 2: TGGTGGCTACGACGGGATT
B11: AUUUUUU (DNA:RNA)
RNA: B9 RNA with A26U, A27U, C28U, C29U, A30U, G31U
DNA 1: CAATCTGAATTCCGGTCTCCC
DNA 2: TGGTGGCTACGACGGGATT
B12: CGGAGUG (DNA:RNA)
RNA: B1 RNA with G25C, U28A, A29G, C30U, A31G
DNA 1: CAATCTGAATTCCGGTCTCCC
DNA 2: TGGTGGCTACGACGGGATT
B13: GGAAUUC (DNA:RNA)
RNA: B1 RNA with G27A, U28A, A29U, C30U, A31C
DNA 1: CAATCTGAATTCCGGTCTCCC
DNA 2: TGGTGGCTACGACGGGATT
B14: GGGAGUG (DNA:RNA)
RNA: B1 RNA with U28A, A29G, C30U, A31G
DNA 1: CAATCTGAATTCCGGTCTCCC
DNA 2: TGGTGGCTACGACGGGATT
B15: GGAGUGU (DNA:RNA)
RNA: B1 RNA with G27A, U28G, A29U, C30G, A31U
DNA 1: CAATCTGAATTCCGGTCTCCC
DNA 2: TGGTGGCTACGACGGGATT
B16: GGGAUUC (DNA:RNA)
RNA: B1 RNA with U28A, A29U, C30U, A31C
DNA 1: CAATCTGAATTCCGGTCTCCC
DNA 2: TGGTGGCTACGACGGGATT
B17: CGGAUUC (DNA:RNA)
RNA: B1 RNA with G25C, U28A, A29U, C30U, A31C
DNA 1: CAATCTGAATTCCGGTCTCCC
DNA 2: TGGTGGCTACGACGGGATT
B18: AGUAUUG (DNA:RNA)
RNA: B9 RNA with A26G, A27U, C28A, C29U, A30U
DNA 1: CAATCTGAATTCCGGTCTCCC
DNA 2: TGGTGGCTACGACGGGATT
B19: GCGUCGG (DNA:RNA)
RNA: B1 RNA with G26C, A29C, C30G, A31G
DNA 1: CAATCTGAATTCCGGTCTCCC
DNA 2: TGGTGGCTACGACGGGATT
B20: CGGCUAU (DNA:RNA)
RNA: B9 RNA with A25C, A26G, A27G, C29U, G31U
DNA 1: CAATCTGAATTCCGGTCTCCC
DNA 2: TGGTGGCTACGACGGGATT
B21: AAACACU (DNA:RNA)
RNA: B9 RNA with C29A, A30C, G31U
DNA 1: CAATCTGAATTCCGGTCTCCC
DNA 2: TGGTGGCTACGACGGGATT
B22: GCGCAGU (DNA:RNA)
RNA: B1 RNA with G26C, U28C, C30G, A31U
DNA 1: CAATCTGAATTCCGGTCTCCC
DNA 2: TGGTGGCTACGACGGGATT
B23: GUUGUGG (DNA:RNA)
RNA: B9 RNA with A25G, A26U, A27U, C28G, C29U, A30G
DNA 1: CAATCTGAATTCCGGTCTCCC
DNA 2: TGGTGGCTACGACGGGATT
B24: UGGACCG (DNA:RNA)
RNA: B1 RNA with G25U, U28A, A29C, A31G
DNA 1: CAATCTGAATTCCGGTCTCCC
DNA 2: TGGTGGCTACGACGGGATT
B25: GGAACGU (DNA:RNA)
RNA: B9 RNA with A25G, A26G, C28A, A30G, G31U
DNA 1: CAATCTGAATTCCGGTCTCCC
DNA 2: TGGTGGCTACGACGGGATT
B26: CGGAACG (DNA:RNA)
RNA: B1 RNA with G25C, U28A, A31G
DNA 1: CAATCTGAATTCCGGTCTCCC
DNA 2: TGGTGGCTACGACGGGATT
B27: GUUAACG (DNA:RNA)
RNA: B1 RNA with G26U, G27U, U28A, A31G
DNA 1: CAATCTGAATTCCGGTCTCCC
DNA 2: TGGTGGCTACGACGGGATT
B28: CCGAACG (DNA:RNA)
RNA: B1 RNA with G25C, G26C, U28A, A31G
DNA 1: CAATCTGAATTCCGGTCTCCC
DNA 2: TGGTGGCTACGACGGGATT
B29: GGGAACG (DNA:RNA)
RNA: B1 RNA with U28A, A31G
DNA 1: CAATCTGAATTCCGGTCTCCC
DNA 2: TGGTGGCTACGACGGGATT
B30: UGGAACG (DNA:RNA)
RNA: B1 RNA with G25U, U28A, A31G
DNA 1: CAATCTGAATTCCGGTCTCCC
DNA 2: TGGTGGCTACGACGGGATT
B31: GUGAACG (DNA:RNA)
RNA: B1 RNA with G26U, U28A, A31G
DNA 1: CAATCTGAATTCCGGTCTCCC
DNA 2: TGGTGGCTACGACGGGATT
B32: GAGAACG (DNA:RNA)
RNA: B1 RNA with G26A, U28A, A31G
DNA 1: CAATCTGAATTCCGGTCTCCC
DNA 2: TGGTGGCTACGACGGGATT

What follows are binders tested against T1, RBFOX1 RRM (assay: EMSA; HiTS-Eq, 1 nM pool, 10 min; buffer printed only for the single-RNA assays: 10 mM Tris pH 7.5, 150 mM NaCl, 3.4 mM EDTA, 0.001% NP-40, 30 C). Details: tags: His6 N-terminal (pET28a); label: 5' 32P.
How it was run: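 Relative association constants, normalised to the cognate motif, were derived by comparing read counts of each RNA species with those of the control reaction. The RNA sequenced was the free fraction, separated by 8% native PAGE after a 10 min equilibration in 50 µL of 1 nM 5′-radiolabelled RNA (7 randomized nucleotides) with increasing concentrations of purified wild-type or mutant RbFox RRM.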

Compared with B1, B2 is higher in binding signal: 0.0112 KA relative to UGCAUGU for the first, 0.0158 KA relative to UGCAUGU for the second.

First: B3
Second: B4
The binding signal of the first is lower: 0.00158 KA relative to UGCAUGU for the first, 0.00794 KA relative to UGCAUGU for the second.

Compared with B5, B6 is lower in binding signal: 0.00489 KA relative to UGCAUGU for the first, 0.00143 KA relative to UGCAUGU for the second.

First: B7
Second: B8
The binding signal of the first is higher: 0.0174 KA relative to UGCAUGU for the first, 0.00539 KA relative to UGCAUGU for the second.

First: B9
Second: B10
The binding signal of the first is lower: 0.000872 KA relative to UGCAUGU for the first, 0.00203 KA relative to UGCAUGU for the second.

First: B11
Second: B12
The binding signal of the first is lower: 0.007 KA relative to UGCAUGU for the first, 0.0283 KA relative to UGCAUGU for the second.

First: B13
Second: B14
The binding signal of the first is lower: 0.018 KA relative to UGCAUGU for the first, 0.0333 KA relative to UGCAUGU for the second.

First: B15
Second: B16
The binding signal of the first is lower: 0.0229 KA relative to UGCAUGU for the first, 0.044 KA relative to UGCAUGU for the second.

First: B17
Second: B18
The binding signal of the first is higher: 0.0273 KA relative to UGCAUGU for the first, 0.0121 KA relative to UGCAUGU for the second.

First: B19
Second: B20
The binding signal of the first is higher: 0.0208 KA relative to UGCAUGU for the first, 0.0107 KA relative to UGCAUGU for the second.

First: B21
Second: B22
The binding signal of the first is lower: 0.00096 KA relative to UGCAUGU for the first, 0.0136 KA relative to UGCAUGU for the second.

Compared with B23, B24 is higher in binding signal: 0.0184 KA relative to UGCAUGU for the first, 0.0269 KA relative to UGCAUGU for the second.

Compared with B25, B26 is higher in binding signal: 0.0248 KA relative to UGCAUGU for the first, 0.0344 KA relative to UGCAUGU for the second.

Compared with B27, B28 is higher in binding signal: 0.0101 KA relative to UGCAUGU for the first, 0.0118 KA relative to UGCAUGU for the second.

B29 and B30 are the same in binding signal: 0.0367 KA relative to UGCAUGU for the first, 0.0367 KA relative to UGCAUGU for the second.

Compared with B31, B32 is higher in binding signal: 0.0163 KA relative to UGCAUGU for the first, 0.0165 KA relative to UGCAUGU for the second.
